Experimental data as given in PubChem BioAssay (NCI).
Compounds without any hit were thinned out: in the full panel of roughly 83,000, 20% have a hit.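 Interpretation: 100, growth as untreated; towards 0, rising growth inhibition; 0, no net growth; 0 to -100, cell death. Compounds scoring below 10 were considered active.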 Calls of active or inactive are those of the source.

Tested on: MDA-MB-435 melanoma
Test: NCI-60 one-dose screen, 48 h (100 = growth as untreated, 0 = no growth, -100 = all killed)
Conditions: 10 µM unless noted

| Structure (SMILES) | growth |
| --- | --- |
| C=C1C(=O)O[C@H]2[C@H]1CC/C(COC(=O)/C=C\C(=O)NCc1ccc(Cn3c(=O)sn(CCCCl)c3=O)cc1)=C\CC[C@@]1(C)O[C@@H]21 | 52.8% (inactive) |
| C#Cc1cccc(NC(=O)C2CCCCN2C(=O)CCl)c1 (stereo not drawn) | -57.3% [8.25 µM] (active) |
| O=C1CCCC1[n+]1ccccc1 (stereo not drawn) | 106% (inactive) |
| CC(C)Cc1nc(Nc2ccccc2)[nH]c(=O)c1C#N | 70.6% (inactive) |
| CC[C@H](Nc1nc(N)nc(C)c1C#N)c1nc2cccc(CN(C)c3ncc(C(=O)NO)cn3)c2c(=O)n1-c1ccccc1 | -3.69% (active) |
| N#CC1=C(N)Oc2c(sc3c(F)cccc23)C1c1ccc([N+](=O)[O-])cc1 (stereo not drawn) | -28.7% (active) |
| c1ccc(-c2c(-c3ccccc3)[n+](Cc3ccc4ccccc4c3)cn2Cc2ccc3ccccc3c2)cc1 | -91.3% (active) |
| O=C(CSc1nnnn1-c1ccccc1)Nc1ccc(Oc2ccccc2)cc1 | 106% (inactive) |
| Cc1ccc2c(c1)nc(C)n2-c1ncnc2c1CC(C)c1cc(O)ccc1N2C (stereo not drawn) | 3.76% (active) |
| Fc1ccc2[nH]cc(-c3nc(-c4c[nH]c5c(Cl)nccc45)cs3)c2c1 | 60.4% (inactive) |
| COc1ccc(Oc2ccc(/C=C/C(=O)c3ccc(OC)c(OC)c3)cc2)cc1 | 90.3% (inactive) |
| CCCCC#Cc1c(I)n(C2OC(CO[Si](C)(C)C(C)(C)C)C3OC(C)(C)OC32)c(=O)n(C(=O)c2ccccc2)c1=O (stereo not drawn) | 44.8% (inactive) |
| O=C(N/N=C/c1ccc(Cl)cc1)c1ccc(NC(=O)c2ccccn2)cc1 | 63.8% (inactive) |
| c1ccc(Nc2nc3c(s2)CCc2c[nH]cc2-3)nc1 | 110% (inactive) |
| COc1cc2c(cc1OCCCN1CCN(C(=S)SCCC(C#N)(c3ccccc3)c3ccccc3)CC1)N=C[C@@H]1CCCN1C2=O | -15.2% (active) |
| O=C(NCCCCCCNC(=O)OCc1ccc2c(Cl)cc(Cl)c(O)c2n1)OCc1ccc2c(Cl)cc(Cl)c(O)c2n1 | -82.9% (active) |
| O=C(/C=C/c1ccccc1)N(C1CCCCC1)C1CCCCC1 | 99% (inactive) |
| Cn1c2ccccc2c2c3c(c4c5cc(Br)ccc5n(C)c4c21)C(=O)N(O)C3=O | 22.8% (inactive) |

Tested on: SW-620 colon
Test: as above
Conditions: 10 µM unless noted

| Structure (SMILES) | growth |
| --- | --- |
| COc1ccc(/C=N/NC(=O)Cn2c(-c3ccc(S(C)(=O)=O)cc3)nc3ccccc32)cc1 | 97.6% (inactive) |
| CN(C)CCCn1c2c(c3ccncc3c1=O)C(=O)c1ccccc1-2 | -28.1% (active) |
| OC1(c2ccccc2)c2ccccc2N(c2ccccc2)c2ccc(Cl)cc21 (stereo not drawn) | -85.7% (active) |
| CC1(/C=C/c2ccc(-c3ccccc3)cc2)CCn2cnc3ncnc(c32)N1O (stereo not drawn) | 28.2% (inactive) |
| C=C1C(=O)O[C@H]2[C@H]1CC/C(COC(=O)/C=C\C(=O)NCc1ccc(Cn3c(=O)sn(CCCCl)c3=O)cc1)=C\CC[C@@]1(C)O[C@@H]21 | 22.1% (inactive) |
| C#Cc1cccc(NC(=O)C2CCCCN2C(=O)CCl)c1 (stereo not drawn) | -59.9% [8.25 µM] (active) |
| O=C1CCCC1[n+]1ccccc1 (stereo not drawn) | 117% (inactive) |
| N#C/C(=C\c1ccc(-c2cccc(Cl)c2)o1)C(=O)Nc1ncc(Cc2ccc(Cl)cc2)s1 | 62.5% (inactive) |
| O=S(O)c1cc(Cl)cc(Cl)c1OCc1ccccc1 | 107% (inactive) |
| O=C(C1=Cc2cc3ccccc3n2Cc2cnnn21)c1ccc(F)cc1 | 108% (inactive) |
| CC(C)Cc1nc(Nc2ccccc2)[nH]c(=O)c1C#N | 70.3% (inactive) |
| C[N+]1=C(/C=C/c2ccccc2Cl)C(C)(C)c2ccccc21 | 92.4% (inactive) |
| CSc1ccc(N2C(=N)C(=S)N(c3ccc(C)cc3)C2=O)cc1 | 103% (inactive) |
| CC[C@H](Nc1nc(N)nc(C)c1C#N)c1nc2cccc(CN(C)c3ncc(C(=O)NO)cn3)c2c(=O)n1-c1ccccc1 | 3.51% (active) |
| CC(C)CCC[C@@H](C)[C@H]1CC[C@H]2[C@@H]3CC=C4c5sc(Nc6cc(C(F)(F)F)cc(C(F)(F)F)c6)nc5CC[C@]4(C)[C@H]3CC[C@]12C | 100% (inactive) |
| N#CC1=C(N)Oc2c(sc3c(F)cccc23)C1c1ccc([N+](=O)[O-])cc1 (stereo not drawn) | -33.7% (active) |
| c1ccc(-c2c(-c3ccccc3)[n+](Cc3ccc4ccccc4c3)cn2Cc2ccc3ccccc3c2)cc1 | -79.8% (active) |
| O=C(CSc1nnnn1-c1ccccc1)Nc1ccc(Oc2ccccc2)cc1 | 98.9% (inactive) |
| Cc1ccc2c(c1)nc(C)n2-c1ncnc2c1CC(C)c1cc(O)ccc1N2C (stereo not drawn) | 21.5% (inactive) |
| Fc1ccc2[nH]cc(-c3nc(-c4c[nH]c5c(Cl)nccc45)cs3)c2c1 | 2.51% (active) |

| Structure (SMILES) | growth |
| --- | --- |
| COc1ccc(Oc2ccc(/C=C/C(=O)c3ccc(OC)c(OC)c3)cc2)cc1 | 83.9% (inactive) |
| CCCCC#Cc1c(I)n(C2OC(CO[Si](C)(C)C(C)(C)C)C3OC(C)(C)OC32)c(=O)n(C(=O)c2ccccc2)c1=O (stereo not drawn) | -49.2% (active) |
| O=C(N/N=C/c1ccc(Cl)cc1)c1ccc(NC(=O)c2ccccn2)cc1 | 71.5% (inactive) |
| COc1cc(-c2cc(-c3ccc(Nc4nc(Nc5ccc(Cl)cc5)nc(Nc5ccc(Cl)cc5)n4)cc3)no2)cc(OC)c1OC | 89.1% (inactive) |
| NCCCNc1nc2ccccc2c2c(=O)c3cc(Cl)ccc3sc12 | -90.6% (active) |
| Cc1ccc(OCCOCCOCCOCCOCCOc2ccc(C)n(O)c2=S)c(=S)n1O | 27.9% (inactive) |
| CC1(C)CC(=O)C2=C(C1)C(c1ccc(Cl)cc1)n1ncc(C#N)c1N2 (stereo not drawn) | 99.3% (inactive) |
| CN(C)/C(N)=N/N=C(\c1ccccc1)c1ccccn1 | 104% (inactive) |
| c1ccc(Nc2nc3c(s2)CCc2c[nH]cc2-3)nc1 | 102% (inactive) |
| COc1cc2c(cc1OCCCN1CCN(C(=S)SCCC(C#N)(c3ccccc3)c3ccccc3)CC1)N=C[C@@H]1CCCN1C2=O | -100% (active) |
| O=C(NCCCCCCNC(=O)OCc1ccc2c(Cl)cc(Cl)c(O)c2n1)OCc1ccc2c(Cl)cc(Cl)c(O)c2n1 | -62.8% (active) |
| O=C(/C=C/c1ccccc1)N(C1CCCCC1)C1CCCCC1 | 92.4% (inactive) |
| C=CCn1cc(-c2nc3ccccc3s2)c2cc(-c3ccc4c5c(cccc35)C(=O)N(CCO)C4=O)ccc21 | 98.9% (inactive) |
| COc1cc(/C=C/C(=O)c2cccc(-n3cc(-c4ccc(Cl)cc4)[nH]c3=O)c2)ccc1O | 16% (inactive) |
| O=C1Nc2ccc(Cl)cc2/C1=C/c1ccc[nH]1 | 112% (inactive) |
| Cn1c2ccccc2c2c3c(c4c5cc(Br)ccc5n(C)c4c21)C(=O)N(O)C3=O | 18% (inactive) |
| O=S(=O)(NCCNc1nccc(-c2c(-c3ccc(F)c(O)c3)nc3sccn23)n1)c1ccc(Cl)cc1 | 52.3% (inactive) |
| Cc1ccc(OCCOCCOCCOc2ccc(C)n(O)c2=S)c(=S)n1O | 24.5% (inactive) |
| C[C@@H]1NC(=O)[C@H](Cc2ccccc2)N(Cc2cccnc2)C1=O | 97.2% (inactive) |
| C=CC(CC(c1ccccc1)(c1ccccc1)c1ccccc1)N(CC)CC (stereo not drawn) | 55.4% (inactive) |
